Measurements from PubChem BioAssay.
The source made the active and inactive calls.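 Rule for the calls: active = viability at or below 10% of carrier control in both of two separate runs; inconclusive = viability at or below 10% in only one of the two runs; inactive = the rest.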

experiment: SK-BR-3 cell growth inhibitors, pilot screen, 24 h, human (AID 572); conditions: SK-BR-3 viability, CellTiter-Glo luminescence, at 10 µM, active compounds read low;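 note: compound exposure lasted between 18 and 24 h rather than exactly 24 h; 100% = carrier-treated control wells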

Row | SMILES | viability
1 | CCOc1ccccc1CNC(=O)CCN1C(=O)COc2ccccc21 | 104% (inactive)
2 | CCOc1ccccc1CN1C(=O)c2ccccc2C1C(=O)NCC1CCCO1 (stereo not given) | 104% (inactive)
3 | O=C(CCCc1cccs1)Nc1nc2c(s1)CCCC2 | 86.5% (inactive)
4 | COc1ccc(-c2noc(CCCC(=O)O)n2)cc1 | 130% (inactive)
5 | CCCN(Cc1cc2cc(C)ccc2[nH]c1=O)C(=O)c1cccc(OC)c1 | 114% (inactive)
6 | COC(=O)c1cnc2c(C(F)(F)F)cccc2c1OC | 104% (inactive)
7 | COc1ccccc1Nc1ccc(C(=O)NC2CCCCC2)cn1 | 100% (inactive)
8 | COc1cccc(C(=O)Nc2ncc3c(n2)CC(C)CC3=O)c1 (stereo not given) | 97.5% (inactive)
9 | Cc1ccc(-n2c(Cn3cnc4ccccc43)nnc2SCC(=O)O)cc1 | 102% (inactive)
10 | COCCNc1oc(-c2ccc(C)cc2)nc1C#N | 102% (inactive)
11 | c1cn(C23CC4CC(CC(C4)C2)C3)cn1 | 113% (inactive)
12 | CCN(Cc1cc2ccccc2[nH]c1=O)S(=O)(=O)c1ccccc1 | 110% (inactive)
13 | CCCCn1nc(C(=O)N2CCc3ccccc32)c2ccccc2c1=O | 81.5% (inactive)
14 | Cc1ccc(NCc2nnc(SCC(=O)N3CCCCC3)n2CC2CCCO2)c(C)c1 (stereo not given) | 94.5% (inactive)
15 | COC(=O)c1[nH]c2ccc(F)cc2c1NS(=O)(=O)c1ccc(OC)cc1OC | 79% (inactive)
16 | O=c1cc(COn2nnc3ccc(C(F)(F)F)cc32)nc2sccn12 | 89.5% (inactive)
17 | CS(=O)(=O)N1CCCC(C(=O)NCCCN2CCc3ccccc3C2)C1 (stereo not given) | 93% (inactive)
18 | CCNc1nc(N2CCOCC2)nc(N(c2ccccc2)c2ccccc2)n1 | 80.5% (inactive)
19 | NC(=O)CSc1nnc(-c2cc3ccccc3o2)n1Cc1ccccc1 | 92.5% (inactive)
20 | CS(=O)(=O)Nc1ccc(C(=O)NCc2ccco2)cc1 | 88.5% (inactive)

Row | SMILES | viability
21 | Cc1cc(C)c2[nH]c(=O)c(C(c3nnnn3Cc3ccc4c(c3)OCO4)N3CCC(C)CC3)cc2c1 (stereo not given) | 90% (inactive)
22 | Cc1ccc(CNC(=O)CSc2n[nH]c(N)n2)cc1 | 100% (inactive)
23 | C=C(C)Cn1c(N2CCN(CC)CC2)nc2c1c(=O)[nH]c(=O)n2C | 99.5% (inactive)
24 | Cc1cc(C(=O)CN2C(=O)c3ccccc3C2=O)c(C)n1Cc1cccs1 | 122% (inactive)
25 | Cc1ccc2nc(NCCCN3CCOCC3)c(C=NCCCN3CCOCC3)c(=O)n2c1 | 102% (inactive)
26 | O=C(Cn1cnc2ccccc2c1=O)NCCC(=O)N1CCN(c2ccccc2)CC1 | 90.5% (inactive)
27 | O=C(C1CCC1)N1CCc2cc(S(=O)(=O)N3CCc4ccccc4C3)ccc21 | 88% (inactive)
28 | CCC(=O)N1CCc2cc(Br)cc(S(=O)(=O)CCC(=O)NCC3CCCO3)c21 (stereo not given) | 118% (inactive)
29 | Cc1nc2ccccc2n1CCC(=O)Nc1cccc(F)c1 | 88% (inactive)
30 | CN(C)C(=O)N1CCC(C(=O)NC2CCCCCCC2)CC1 | 90% (inactive)
31 | O=C(CSCCSCC(=O)c1ccco1)c1ccco1 | 83.5% (inactive)
32 | O=c1cnnc(NCc2ccccc2)[nH]1 | 88.5% (inactive)
33 | COc1ccccc1C1CC(c2ccc(C)cc2)Nc2ncnn21 (stereo not given) | 107% (inactive)
34 | O=c1cc(CSc2ccccn2)c2ccccc2[nH]1 | 91.5% (inactive)
35 | COC(=O)CC1SC(=O)NC1=O (stereo not given) | 110% (inactive)
36 | Cc1ccc(C)c(N2CCN(S(=O)(=O)c3ccc4c(c3)OCCO4)CC2)c1 | 97.5% (inactive)
37 | O=C(NCCC1=CCCCC1)c1cc2c(s1)CS(=O)(=O)C2 | 114% (inactive)
38 | Cc1c(C(=O)OC(C)C)[nH]c2c1C(=O)CCC2 | 96.5% (inactive)
39 | Cc1cc(NCCN2CCCCC2)n2c(nc3ccccc32)c1C#N | 87.5% (inactive)
40 | CCOC(=O)Cn1nc(-c2ccc(C)cc2)ccc1=O | 99% (inactive)
